Experimental data as given in PubChem BioAssay AID1159580 (chemical genetic matrix, 2015).
Screen size: about 5,500 compounds; about 2,000 (36%) were called active. Inconclusive results (about 18%) are left out. No stated cut-off is given here; in the data, active means normalized growth mostly below about 0.91 (no sharp cut-off); inconclusive means no clear call, values can overlap the other calls; inactive means mostly above about 0.92. Some of the results follow.

Assay: chemical genetic growth profiling, strain panel (AID 1159580);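 further: tested at 20 µM; growth read once vehicle control cultures reached saturation at 30 °C; 1 = growth at the plate median or of vehicle wells; lower values mean less growth of the strain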
Conditions: S. cerevisiae deletion strains, growth OD
[1] = locus YAL013W, strain DEP1, hits give low values
[2] = locus YAL040C, strain CLN3, hits give low values
[3] = locus YCL061C, strain MRC1 (second series), hits give low values
[4] = locus YDR363W, strain ESC2, hits give low values
[5] = locus YER002W, strain NOP16, hits give low values
[6] = locus YGR078C, strain PAC10, hits give low values
[7] = locus YJR075W, strain HOC1, hits give low values
[8] = locus YMR263W, strain SAP30, hits give low values
[9] = locus YNL153C, strain GIM3, hits give low values
[10] = locus YNL175C, strain NOP13, hits give low values
[11] = locus YNL197C, strain WHI3, hits give low values
[12] = locus YNL224C, strain SQS1, hits give low values
[13] = locus YNL322C, strain KRE1, hits give low values
[14] = locus YOR083W, strain WHI5 (second series), hits give low values
[15] = locus YPL055C, strain LGE1, hits give low values
[16] = locus YDR150W, strain NUM1, hits give low values
[17] = locus YMR307W, strain GAS1, hits give low values
[18] = locus YGR229C, strain SMI1, hits give low values
[19] = locus YPL241C, strain CIN2, hits give low values

Measured: normalized growth

N[C@@H](CCCC(=O)O)C(=O)O
inactive: [1] 1.01 | [2] 1.08 | [3] 1.01 | [4] 1.02 | [5] 0.981 | [6] 1.01 | [7] 1.01 | [8] 1 | [9] 1.02 | [10] 1 | [11] 1.03 | [12] 0.988 | [13] 1.02 | [14] 0.993 | [15] 0.988

C[N+](C)(C)CC#CCN1CCCC1=O
inactive: [2] 0.99 | [3] 0.996 | [16] 1.01 | [4] 1 | [5] 0.985 | [6] 0.991 | [17] 1.01 | [9] 0.994 | [10] 0.996 | [11] 0.996 | [12] 0.996 | [13] 1 | [14] 1.01

CCCCN1CCC(n2c(=O)[nH]c3ccccc32)CC1
inactive: [2] 1.01 | [3] 1.01 | [4] 1.02 | [5] 0.994 | [18] 1.01 | [7] 1.02 | [8] 1 | [9] 0.952 | [10] 1.01 | [11] 1.03 | [12] 0.988 | [14] 1.01

O=c1[nH]c2ccccc2n1CCCN1CCN(C(c2ccccc2)c2ccccc2)CC1
active: locus YNL128W, strain TEP1, hits give low values 1.19 [resistant]
inactive: [2] 1.02 | [3] 1 | [16] 1.01 | [4] 1.01 | [5] 1.07 | [6] 1.02 | [7] 1 | [17] 1.03 | [10] 1.04 | [11] 1.04 | [12] 1.04 | [13] 1.01 | [14] 0.92 | [15] 1.02 | [19] 1

O=c1[nH]c2ccccc2n1CCCN1CCC(n2c(=O)[nH]c3cc(Cl)ccc32)CC1
inactive: [1] 0.982 | locus YAL021C, strain ccr4, hits give low values 0.982 | locus YAL026C, strain drs2, hits give low values 1.01 | locus YAL030W, strain snc1, hits give low values 0.991 | [2] 1 | locus YBL061C, strain skt5, hits give low values 0.981 | locus YBR009C, strain hhf1, hits give low values 0.967 | locus YBR023C, strain chs3, hits give low values 0.982 | locus YBR171W, strain sec66, hits give low values 0.979 | locus YBR231C, strain swc5, hits give low values 0.945 | locus YBR279W, strain paf1, hits give low values 0.992 | locus YCL011C, strain gbp2, hits give low values 0.987 | locus YCL016C, strain dcc1, hits give low values 0.989 | [3] 1.01 | locus YCL069W, strain vba3, hits give low values 0.978 | locus YCR088W, strain abp1, hits give low values 0.983 | locus YDL005C, strain med2, hits give low values 0.971 | locus YDL040C, strain nat1, hits give low values 0.959 | locus YDR001C, strain nth1, hits give low values 0.969 | locus YDR069C, strain doa4, hits give low values 0.971 | locus YDR137W, strain rgp1, hits give low values 1.05 | locus YDR159W, strain sac3, hits give low values 0.956 | locus YDR195W, strain ref2 0.979 | locus YDR297W, strain sur2, hits give low values 0.984 | locus YDR334W, strain swr1, hits give low values 0.976 | locus YDR335W, strain msn5, hits give low values 0.961 | [4] 1 | locus YDR392W, strain spt3, hits give low values 0.942 | locus YEL003W, strain gim4, hits give low values 0.976 | locus YEL037C, strain rad23, hits give low values 0.974 | locus YEL061C, strain CIN8 (second series), hits give low values 0.98 | [5] 0.997 | locus YER015W, strain faa2, hits give low values 0.976 | locus YER016W, strain bim1, hits give low values 1 | locus YER111C, strain swi4, hits give low values 0.976 | locus YFR010W, strain ubp6, hits give low values 0.951 | locus YGL167C, strain pmr1, hits give low values 0.964 | locus YGL173C, strain kem1, hits give low values 0.964 | locus YGL227W, strain vid30, hits give low values 0.972 | locus YGL240W, strain doc1, hits give low values 0.927 | locus YGL253W, strain hxk2, hits give low values 1.01 | [6] 1.01 | [18] 1.01 | locus YHR013C, strain ard1, hits give low values 0.965 | locus YHR027C, strain rpn1, hits give low values 0.997 | locus YHR030C, strain SLT2, hits give low values 1.02 | locus YHR079C, strain IRE1, hits give low values 0.994 | locus YHR142W, strain chs7, hits give low values 0.981 | locus YJL092W, strain hpr5, hits give low values 0.965 | locus YJL095W, strain BCK1 (second series), hits give low values 0.982 | locus YJL095W, strain BCK1, hits give low values 0.997 | locus YJL115W, strain asf1, hits give low values 0.994 | locus YJL129C, strain trk1, hits give low values 0.916 | locus YJL154C, strain vps35, hits give low values 0.958 | locus YJL164C, strain tpk1, hits give low values 0.997 | locus YJL166W, strain qcr8, hits give low values 0.929 | locus YJL187C, strain SWE1, hits give low values 0.978 | locus YJR066W, strain TOR1, hits give low values 0.932 | locus YKL160W, strain elf1, hits give low values 0.964 | locus YKR026C, strain gcn3, hits give low values 0.982 | locus YKR091W, strain srl3, hits give low values 0.984 | locus YLL001W, strain dnm1, hits give low values 0.917 | locus YLL026W, hits give low values 0.969 | locus YLL041C, strain sdh2, hits give low values 0.988 | locus YLR027C, strain aat2, hits give low values 0.972 | locus YLR113W, strain HOG1, hits give low values 1 | locus YLR221C, strain rsa3, hits give low values 1.01 | locus YLR258W, strain gsy2, hits give low values 0.998 | locus YLR262C, strain YPT6 (second series), hits give low values 0.999 | locus YLR320W, strain mms22, hits give low values 1 | locus YLR342W, strain FKS1, hits give low values 0.933 | locus YLR357W, strain rsc2, hits give low values 0.937 | locus YLR370C, strain arc18, hits give low values 0.966 | locus YLR384C, strain iki3, hits give low values 0.978 | locus YML120C, strain ndi1, hits give low values 0.962 | locus YMR058W, strain fet3, hits give low values 0.959 | locus YMR125W, strain sto1, hits give low values 1.02 | locus YMR129W, hits give low values 0.982 | locus YMR205C, strain PFK2, hits give low values 0.978 | locus YMR231W, strain pep5, hits give low values 0.977 | [17] 0.992 | locus YNL071W, strain lat1, hits give low values 0.989 | [10] 1.01 | locus YNL183C, strain NPR1, hits give low values 0.955 | [11] 1.02 | locus YNL209W, strain ssb2, hits give low values 0.992 | [12] 1 | locus YNL248C, strain rpa49, hits give low values 0.996 | locus YNL322C, strain KRE1 (second series), hits give low values 0.975 | locus YNR049C, strain mso1, hits give low values 0.983 | locus YOR001W, strain rrp6, hits give low values 0.952 | locus YOR070C, strain gyp1, hits give low values 0.991 | locus YOR080W, strain dia2, hits give low values 0.96 | [14] 0.926 | locus YOR083W, strain WHI5, hits give low values 0.911 | locus YOR106W, strain vam3, hits give low values 0.927 | locus YOR231W, strain MKK1, hits give low values 1.01 | locus YOR265W, strain rbl2, hits give low values 0.986 | locus YOR270C, strain vph1, hits give low values 0.936 | locus YOR290C, strain snf2, hits give low values 0.988 | locus YPL051W, strain arl3, hits give low values 0.971 | locus YPL078C, strain atp4, hits give low values 0.926 | locus YPL106C, strain sse1, hits give low values 0.998 | locus YPL240C, strain hsp82, hits give low values 0.997 | [19] 1.01 | locus YPL256C, strain CLN2, hits give low values 0.995
active: locus YER155C, strain BEM2 (second series), hits give low values 0.863
